# Source: PubChem BioAssay (Tox21)
# Inconclusive results are not listed. Calls of active or inactive are those of the source. Calls follow the shape of the dose curve; as a rule, active = well fitted cell-killing curve with a large enough effect in the repeat runs; inconclusive = weak or mixed curves, or effect the other way; inactive = flat fitted curve, though single readings scatter. Non-standard residues stand in square brackets, D forms with d. Residues, ends and D or L forms follow the SMILES beside them. *: point of attachment. Sta = CC(C)C[C@H](N)[C@@H](O)CC(=O)O; Isovaleryl = CC(C)CC(=O)*
# Assay: qHTS assay to identify small molecule antagonists of the retinoid acid receptor (RAR) signaling pathway - cell viability counter screen (AID 1159551); also: nearly all actives have a fitted effect of over 35% in size
# Conditions: C3RL4 cells viability, ATP luminescence (CellTiter-Glo), 6 h; series mostly up to 92.4 µM; activity change, negative = cytotoxicity: at the top concentration
# Source text: U.S. Tox21 Program National Center for Advancing Translational Sciences [NCATS] NIH Chemical Genomics Center [NCGC] U.S. Environmental Protection Agency [EPA] National Institutes of Environmental Health Sciences [NIEHS] National Toxicology Program [NTP] U.S. Food and Drug Administration [FDA] Tox21 Assay Overview: All-trans Retinoic acid (atRA) is the potent natural metabolite of retinol and plays an important role in normal embryonic development and maintenance of cellular phenotype in adult animals. atRA is the activating ligand for the retinoic acid receptors (RARs) which form heterodimers with retinoid X receptors (RXRs) on the retinoic acid response element (RARE). Through activation of the RAR/RXRs nuclear receptors, atRA regulates the transcription of a large number of protein-coding genes and regulatory RNAs. Intracellular levels of atRA are controlled by the retinol signaling pathway (RSP) that regulates the biosynthesis and catabolism of atRA to maintain physiological levels. Chemicals that interfere with the RSP can cause abnormal intracellular levels of atRA and therefore are potential developmental toxicants. To assess compounds for the potential adverse effect on embryonic development through interfering with retinol signaling, a cell-based RARE luciferase reporter gene assay was used. C3RL4 cell line (OARSA/CFSAN/FDA, Laurel, MD) was used to screen Tox21 10K compound library for identifying inhibitors of the RSP. Also cytotoxicity was assessed by determining the viability of cells based on the quantitation of ATP.
# Tox21 Assay Protocol Summary: C3RL4 cells were seeded at 1,000/well in 4 uL of assay medium into white solid 1,536-well tissue culture plates (Greiner Bio-One North America Inc. Monroe, NC) using a Multidrop Combi (Thermo Scientific, Waltham, MA) dispenser. After incubation at 37 C and 5% CO2 for an overnight, 23 nL of compounds dissolved in DMSO, positive control or DMSO only were transferred by a Pintool station (Kalypsys, San Diego, CA). One ul of 1 uM (final concentration) of Retinol was added right after the compound addition by using a Flying Reagent Dispenser (FRD) (Aurora Discovery, San Diego, CA). After 6 hr incubation at 37 C and 5% CO2, 5 uL of CellTiter-Glo reagent (Promega Corporation, Madison, WI) was added to each assay plate using an FRD. Luminescence was quantified on a ViewLux plate reader (PerkinElmer, Waltham, MA) after 30 min incubation at room temperature.
# % is scaled to controls: 0 for no effect and ±100 for the full control effect.
row,SMILES,"activity change, negative = cytotoxicity"
1,CCOc1ccccc1OCCN[C@H](C)Cc1ccc(OC)c(S(N)(=O)=O)c1,2.22% [at 42.5 µM] (inactive)
2,CCCOc1ccc(C(=O)OCCN(CC)CC)cc1N,0.555% [at 42.5 µM] (inactive)
3,CNCCc1ccccn1,3.95% [at 42.5 µM] (inactive)
4,Cc1ccc(N)nc1,4.36% (inactive)
5,C=CCCCCCCCCOC(C)=O,4.21% (inactive)
6,COC(=O)c1ccccc1Cl,1.85% (inactive)
7,CCCCCCC(=O)c1ccccc1,-0.889% (inactive)
8,CCC(C)c1nccnc1OC (stereo not given),-2.59% (inactive)
9,CNC(C)=O,0.643% (inactive)
10,CC(C)(C)C(=O)CC(=O)C(C)(C)C,-0.177% (inactive)
11,Cc1ccc2ccccc2n1,0.975% (inactive)
12,CCN(CC)CC(=O)Oc1ccc(NC(C)=O)cc1,3.02% [at 42.5 µM] (inactive)
13,C[C@@H]1CC[C@@]2(OC1)O[C@H]1C[C@H]3[C@@H]4CC[C@H]5C[C@@H](O)CC[C@]5(C)[C@H]4CC(=O)[C@]3(C)[C@H]1[C@@H]2C,-1.39% [at 8.39 µM] (inactive)
14,CC1(C)CC(N)CC(C)(C)N1,0.496% (inactive)
15,C[C@@H]1NC(=O)[C@@H](N)CNC(=O)[C@H](C2CCNC(N)=N2)NC(=O)/C(=C/NC(N)=O)NC(=O)[C@H](CNC(=O)C[C@@H](N)CCCN)NC1=O (stereo not given in full),5.1% [at 0.349 µM] (inactive)
16,COC(=O)c1cc(Cl)c(NC(C)=O)cc1OC,1.79% [at 42.5 µM] (inactive)
17,CO/N=C(\C(=O)O)c1csc(NC(=O)CCl)n1,1.7% [at 42.5 µM] (inactive)
18,CC(C)C(=O)Nc1cccc(C2CN3CCSC3=N2)c1 (stereo not given),-3.68% [at 42.5 µM] (inactive)
19,CCOC(=O)CC,-3.63% (inactive)
20,COc1ccc2cc(CCC(C)=O)ccc2c1,0.742% [at 42.5 µM] (inactive)

row,SMILES,"activity change, negative = cytotoxicity"
1,CC(C)C(C)C,0.0028% (inactive)
2,CCCc1ccc(O)c(OC)c1,-0.294% (inactive)
3,CCc1ccc(CC)cc1,0.992% (inactive)
4,CCCC(=O)CC,-0.186% (inactive)
5,Cc1ccc(O)c([N+](=O)[O-])c1,-0.983% (inactive)
6,CC(C)CC(=O)N[C@H](C(=O)N[C@H](C(=O)N[C@@H](CC(C)C)[C@@H](O)CC(=O)N[C@@H](C)C(=O)N[C@@H](CC(C)C)[C@@H](O)CC(=O)O)C(C)C)C(C)C (Isovaleryl-VV[Sta]A[Sta]-OH),-0.262% [at 42.5 µM] (inactive)
7,N[C@H]1C(O)O[C@H](CO)[C@@H](O)[C@@H]1O (stereo not given in full),-0.216% [at 42.5 µM] (inactive)
8,O=C(O)/C=C(\CC(=O)O)C(=O)O,-0.144% [at 42.5 µM] (inactive)
9,Cc1cc(C)c(N)c(Cl)c1,1.64% (inactive)
10,CC(C)(C)C(=O)CCc1ccc(Cl)cc1,-1.14% (inactive)
11,O=C(OOC(=O)c1ccccc1)c1ccccc1,0.467% [at 42.5 µM] (inactive)
12,CC(CC(=O)Cl)CC(C)(C)C (stereo not given),0.668% (inactive)
13,CCN1CCN(C(=O)N[C@@H](C(=O)N[C@@H]2C(=O)N3C(C(=O)O)=C(CSc4nnnn4C)CS[C@H]23)c2ccc(O)cc2)C(=O)C1=O,1.05% [at 42.5 µM] (inactive)
14,CC(C)(C)c1ccc(C(=O)CCCCl)cc1,-4.78% [at 42.5 µM] (inactive)
15,Cc1nnc(C(=O)NC(C)(C)c2nc(C(=O)NCc3ccc(F)cc3)c(O)c(=O)n2C)o1,3.44% [at 42.5 µM] (inactive)
16,CC(C)c1cc(C(C)C)cc(C(C)C)c1,2.58% (inactive)
17,CC(=O)/C=C/C=C1/C2CCC(C2)C1(C)C (stereo not given),-1.05% [at 42.5 µM] (inactive)
18,O=C[C@@H](O)[C@H](O)[C@H](O)CO,-0.248% (inactive)
19,C/C=C(\C)C(=O)OC/C=C(\C)CCC=C(C)C,-1.09% (inactive)
20,CN(C)CCc1c[nH]c2ccc(C[C@H]3COC(=O)N3)cc12,2.95% [at 42.5 µM] (inactive)
